Data from PubChem BioAssay AID1159580 (chemical genetic matrix, 2015).
Screen size: about 5,500 compounds; about 2,000 (36%) were called active. Roughly 18% stayed inconclusive and do not appear here. Cut-off read from the data, not from the text of the source: active = normalized growth mostly below about 0.91 (no sharp cut-off); inconclusive = no clear call, values can overlap the other calls; inactive = mostly above about 0.92. Some of the results follow.

Experiment: chemical genetic growth profiling, strain panel (AID 1159580);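 note: tested at 20 µM; growth read once vehicle control cultures reached saturation at 30 °C; 1 = growth at the plate median or of vehicle wells; lower values mean less growth of the strain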
Details: growth OD
[1] = S. cerevisiae deletion strains, locus YJR075W, strain HOC1, hits give low values
[2] = S. cerevisiae deletion strains, locus YMR307W, strain GAS1, hits give low values
[3] = S. cerevisiae deletion strains, locus YNL322C, strain KRE1, hits give low values
[4] = S. cerevisiae deletion strains, locus YPL055C, strain LGE1, hits give low values
[5] = S. cerevisiae deletion strains, locus YPL241C, strain CIN2, hits give low values
[6] = S. cerevisiae deletion strains, locus YAL013W, strain DEP1, hits give low values
[7] = S. cerevisiae deletion strains, locus YBR229C, strain ROT2, hits give low values
[8] = S. cerevisiae deletion strains, locus YDL101C, strain DUN1, hits give low values
[9] = S. cerevisiae deletion strains, locus YDL134C, strain PPH21, hits give low values
[10] = S. cerevisiae deletion strains, locus YDR150W, strain NUM1, hits give low values
[11] = S. cerevisiae deletion strains, locus YEL061C, strain CIN8, hits give low values
[12] = S. cerevisiae deletion strains, locus YGR078C, strain PAC10, hits give low values
[13] = S. cerevisiae deletion strains, locus YHR030C, strain SLT2, hits give low values
[14] = S. cerevisiae deletion strains, locus YHR087W, strain rtc3, hits give low values
[15] = S. cerevisiae deletion strains, locus YJR043C, strain POL32, hits give low values
[16] = S. cerevisiae deletion strains, locus YKL190W, strain CNB1, hits give low values
[17] = S. cerevisiae deletion strains, locus YLR039C, strain RIC1, hits give low values
[18] = S. cerevisiae deletion strains, locus YLR058C, strain SHM2 (second series), hits give low values
[19] = S. cerevisiae deletion strains, locus YLR085C, strain ARP6, hits give low values
[20] = S. cerevisiae deletion strains, locus YLR262C, strain YPT6, hits give low values
[21] = S. cerevisiae deletion strains, locus YML094W, strain GIM5, hits give low values
[22] = S. cerevisiae deletion strains, locus YMR219W, strain ESC1, hits give low values
[23] = S. cerevisiae deletion strains, locus YMR263W, strain SAP30, hits give low values
[24] = S. cerevisiae deletion strains, locus YNL153C, strain GIM3, hits give low values
[25] = S. cerevisiae deletion strains, locus YNL298W, strain CLA4 (second series), hits give low values
[26] = S. cerevisiae deletion strains, locus YNR030W, strain Alg12, hits give low values
[27] = S. cerevisiae deletion strains, locus YPR135W, strain CTF4, hits give low values
[28] = S. cerevisiae deletion strains, locus YGR229C, strain SMI1, hits give low values
[29] = S. cerevisiae deletion strains, locus YCL061C, strain MRC1, hits give low values

Measured: normalized growth

Nc1ccc(CCNc2ncnc3c2ncn3C2OC(CO)C(O)C2O)cc1 (stereo unspecified)
inactive: S. cerevisiae deletion strains, locus YAL040C, strain CLN3, hits give low values 1.03 | S. cerevisiae deletion strains, locus YCL061C, strain MRC1 (second series), hits give low values 0.997 | S. cerevisiae deletion strains, locus YDR363W, strain ESC2, hits give low values 0.988 | S. cerevisiae deletion strains, locus YER002W, strain NOP16, hits give low values 0.991 | [1] 1 | [2] 1.02 | S. cerevisiae deletion strains, locus YNL175C, strain NOP13, hits give low values 0.985 | S. cerevisiae deletion strains, locus YNL197C, strain WHI3, hits give low values 1.01 | S. cerevisiae deletion strains, locus YNL224C, strain SQS1, hits give low values 0.977 | [3] 0.995 | S. cerevisiae deletion strains, locus YOR083W, strain WHI5 (second series), hits give low values 0.995 | [4] 0.986 | [5] 0.999

OCc1nccn1Cc1ccc(Cl)cc1
inactive: [6] 1.02 | [7] 1 | [8] 1.03 | [9] 1.02 | [10] 1.05 | [11] 1 | [12] 1 | [14] 0.983 | [15] 1.03 | [1] 0.944 | [16] 0.999 | [17] 0.889 | [18] 0.998 | [19] 1.02 | [20] 0.849 | [21] 0.983 | [22] 1.01 | [23] 1.04 | [24] 1.02 | [25] 0.923 | [3] 1 | [26] 0.947 | [4] 1.08 | [5] 1.02 | [27] 1.03
active: [13] 0.288 | [2] 1.51 [resistant]

COC(=O)c1ccsc1N
inactive: [6] 0.988 | [7] 1 | [8] 1.01 | [10] 1.07 | [11] 0.985 | [12] 1 | [28] 0.981 | [13] 1.09 | [14] 0.995 | [15] 1.02 | [1] 1.01 | [16] 0.99 | [17] 1 | [18] 0.983 | [19] 0.94 | [20] 1.14 | [21] 0.97 | [22] 0.993 | [23] 1.02 | [24] 1 | [25] 0.963 | [3] 0.992 | [26] 0.976 | [4] 0.986 | [5] 0.958 | [27] 1.11

COC(=O)c1cscc1Sc1ccc(Cl)cc1
active: [9] 0.82 | [13] 0.319 | [17] 0.747 | [19] 0.664 | [20] 0.771 | [3] 0.939 | [26] 0.848 | [5] 0.845 | [27] 0.565
inactive: [6] 0.948 | [7] 0.953 | [29] 0.978 | [8] 0.961 | [10] 0.983 | [11] 0.931 | [12] 0.956 | [14] 0.944 | S. cerevisiae deletion strains, locus YJL187C, strain SWE1, hits give low values 0.995 | [15] 0.987 | [1] 0.943 | [18] 0.955 | [21] 0.914 | [22] 0.96 | [23] 0.989 | [24] 0.968 | [25] 0.916 | [4] 0.998 | S. cerevisiae strains, strain wild type, hits give low values 0.949

COc1cscc1C(N)=O
inactive: [6] 1.01 | [7] 0.984 | [29] 1.02 | [8] 1 | [10] 1.06 | [11] 0.959 | [12] 1.01 | [28] 0.99 | [13] 1.06 | [14] 1.03 | [15] 1.04 | [1] 1.04 | [17] 1.01 | [18] 0.997 | [19] 0.965 | [20] 0.998 | [21] 0.979 | [22] 0.987 | [23] 1.06 | [2] 0.966 | [24] 1.01 | [25] 0.969 | [3] 0.996 | [26] 1.01 | [4] 1.12 | [5] 0.957 | [27] 1.14
